68 sequences from PubChem BioAssay AID1508600 (Functional Genomics Laboratory (NCATS/FGL), 2020) can be followed below.

The campaign covered roughly 53,000 sequences. About 3,700 (7%) were called active.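 How the source made its calls: active means gene knockdowns whose robust z-score for IL-1 alpha signal is at least 2 or at most -2, so actives lie on both sides; inactive means the rest.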 Only a selection was taken, and actives are over-represented in it overall.

The assay in a line: Components of the Cytosolic LPS Sensing Pathway: Gene Identification via Genome-wide siRNA Screen.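 Further: robust z of the log signal after scaling to non-targeting control siRNA wells of the plate.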 Particulars: RAW264.7 macrophages, IL-1a HTRF, actives lie on both sides, screened at 100 nM (by protocol), cells primed 5 h with Pam3CSK4 first. In short, it runs like this:
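Using IL-1a HTRF as read-out, the screen measured release from RAW264.7 cells after 48h siRNA knockdown (100 nM), 5 h Pam3CSK4 priming and 24 h cytosolic LipidA. Values were expressed relative to negative-control wells as robust z-scores.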
(In general: Time-resolved FRET reads energy transfer from a long-lived donor to a nearby acceptor.)
Turning to GGCAAGGAUAAGACAGUAGTT against Hs3st3b1, the z-score was -0.354 (inactive).

On to GGGAUGGCCAUAGAACAGATT against Echdc2, for which the z-score was -0.211 (inactive).

GGUUUGAGAAUUUGAAGGUTT against Map2k3os: the z-score was 0.273 (inactive).

As to GGAGCUGUGAGCAUUACUGTT against Cenpm, the z-score was -1.89 (inactive).

With GGGCUACCUCAGUUUAAACTT against Spic, the z-score is 0.763 (inactive).

For the sequence “GUUAACCCUGAGCCUAAACTT against Spata3”, the z-score is 0.356 (inactive).

With “CGCCACACACCAUCACAUUTT against Scap”, the z-score is -0.0743 (inactive).

Consider GGAGAAAGCUUACUGCCUUTT against Lrrc6, for which the z-score was -0.959 (inactive).

For the sequence GGGUCUUCUUCCUGAGUGUTT against Ak8, the z-score is -1.67 (inactive).

For the sequence CGUGUAACACACGAUUAGATT against Myot, the z-score was 0.587 (inactive).

In the case of CCAUACAAGUAUCCGAACUTT against 1700102P08Rik, the z-score is 1.03 (inactive).

Take GGAGAUCAUCCACUUCCAGTT against Dbh: the z-score is 2.06 (active).

On to GGUAUGGAUGCUUGAGAAATT against Ccdc77, for which the z-score is -1.15 (inactive).

With GGUCCAUUGGGAGUUUGAGTT against Slc2a6, the z-score was 3.14 (active).

For GGAUACACACAGAGAAUAUTT against Arhgef10l, the z-score is 0.161 (inactive).

For the sequence GGUUGCUUGGAAUUAAAAGTT against Klhl1, the z-score is -1.58 (inactive).

As for CGUCCAAGCAUAUAUGAAATT against Slfn8, the z-score is 1.36 (inactive).

In the case of GGCACUUCCUCCCUCAACATT against 4833420G17Rik, the z-score was -0.57 (inactive).

For GGAGAAUGGAAAGUAUGGGTT against D1Pas1, the z-score was -1.99 (inactive).

Take GGGACCAAGAAGGAUAACUTT against Flrt1: the z-score is 1.4 (inactive).

With GGAUUUGAGCGAUAUGAGCTT against Tex12, the z-score is -3.29 (active).

As for GCUUUAAGUACUUUAACGCTT against Ncr1, the z-score was 1.04 (inactive).

In the case of GGAAGUCUGCCUGUUCUUGTT against Galnt10, the z-score is 0.744 (inactive).

Turning to GGGCAAACCCAAGACCUUATT against Sgms2, the z-score was -0.0749 (inactive).

For the sequence GGACAACUUCAACAGCACUTT against Rab13, the z-score is -1.31 (inactive).

As to GGCUGUUCAAAGUGACCCUTT against Hbp1, the z-score was -3.11 (active).

Consider GCGAUGCACUGUGUAAACUTT against Ccr6, for which the z-score was 0.772 (inactive).

In the case of GGUCGAAAUGAUCUCCAACTT against Poli, the z-score was -0.687 (inactive).

As for GCUAGGUAUCUAAGGAUAUTT against Fig4, the z-score was -0.579 (inactive).

On to CCCGCUAUUACGUUUUUCUTT against Mtarc2, for which the z-score was -0.498 (inactive).

With GCGUGGACGAAUGGAAACATT against Mapk13, the z-score was -0.942 (inactive).

For the sequence GAGAAUGAGUUCUGCCCAGTT against Lhb, the z-score is 2.24 (active).

Take GGAAAACACGUUCACUAUATT against Elp2: the z-score is 0.021 (inactive).

GGCACCCGAGUAGGUCAAATT against Carhsp1: the z-score was 6.02 (active).

For the sequence GCAAGACAAGUUCUACGAUTT against Csad, the z-score is 1.83 (inactive).

For GCUGAGGAAAUGCGAAGUCTT against Tmem98, the z-score is 0.0406 (inactive).

As for GGUUAGUAUGUAGCUCCCATT against Olfr982, the z-score is -0.401 (inactive).

On to CGCCUUAAACGAAGCUGCUTT against 1700034E13Rik, for which the z-score is -1.28 (inactive).

On to CGAUGUUACUAUAGGAUCUTT against A730036I17Rik, for which the z-score is 0.33 (inactive).

GUCAGAUCUCAGAAUCAUGTT against Ercc6l2: the z-score is -2.27 (active).

Turning to GGAUGUUUGGACCAAUCACTT against Iba57, the z-score was -0.962 (inactive).

On to GGUCGACAGUUAAAAUGAUTT against Bpifc, for which the z-score is -0.431 (inactive).

CCUAAACCAGUCUUUUCUCTT against Cnep1r1: the z-score is 0.369 (inactive).

For GCAUUUAAGGACCUUGUAATT against Olfr813, the z-score was -1.5 (inactive).

As for GCACGAGAGUCUGAAGGAUTT against Mns1, the z-score is -0.2 (inactive).

Regarding GGAAGUUGAAUACAUUGUCTT against Arntl, the z-score was 0.127 (inactive).

Consider GGAGAAAGAAGCUAGUGAGTT against Gm6787, for which the z-score is -2.77 (active).

In the case of GCCCAGAAUGCUCACUAAATT against Sln, the z-score is 0.491 (inactive).

Take GGUAUACUAACUUUUAAGGTT against Fmo1: the z-score is -0.228 (inactive).

Take GGACUUGCCUUGAUCGCUATT against Mars2: the z-score is 0.853 (inactive).

For GGAAGAAGAAAGAUUCAAATT against Bcan, the z-score was -0.862 (inactive).

As for GGAAGACAACUGUUGUGGCTT against Dagla, the z-score is -0.54 (inactive).

In the case of GGAACCAUGAAAUAAAUGUTT against Acad8, the z-score is 0.684 (inactive).

As to CCAUUUCCCAUUUCUGAAGTT against 1700001P01Rik, the z-score is -2.22 (active).

Turning to CCUAUGUGCGUUCCAAGCATT against Eif5b, the z-score is -0.432 (inactive).

With GCGCAGAAGAGGCUAUUAUTT against Asprv1, the z-score was -0.125 (inactive).

For GGAACACCUACAGUAUAAATT against Cdc123, the z-score is -0.39 (inactive).

Turning to GGACCAGAAAUACAUUUUCTT against Arhgef2, the z-score was -0.288 (inactive).

With GCACUUGUGACUUAUUGGATT against Vmn2r-ps11, the z-score was 0.506 (inactive).

Consider GGCAAUCCCAUAGAGGCUGTT against Mief2, for which the z-score was -2.64 (active).

On to GGUCAUCGGGAGGUUUGAATT against Nfkbil1, for which the z-score was -0.0141 (inactive).

For the sequence GCGACGAGAAGAAUCUGCUTT against Mtcl1, the z-score was -0.641 (inactive).

Take GGUCUACGUUAUUAUUACCTT against Etv2: the z-score is -0.537 (inactive).

Regarding GGUUCACUCCUGAUACCACTT against Ddo, the z-score was 1.29 (inactive).

With GGCUAUAGGUUUCUGGGAATT against Fzd6, the z-score was 4.94 (active).

Consider GGAUGAGAAUGGCACCAGUTT against Prima1, for which the z-score was -1.4 (inactive).

Take GGAUUCGUUCAGCUAAGGGTT against Olfr1023: the z-score was 1.29 (inactive).

Regarding GUUCCUCAGUAUGUUGCCATT against Olfr126, the z-score was -2.85 (active).
